# From the supplement of paper PMC3334620
# The full ranking holds about 33,000 sequences; the median of “E-score (-0.5 to 0.5)” is about -0.04, and the highest 2% start at about 0.36. Only a selection was taken, and the highest values are over-represented in it overall.
# Target: T1, Hmlalpha2 (UniProt P0CY09)
# T1 sequence: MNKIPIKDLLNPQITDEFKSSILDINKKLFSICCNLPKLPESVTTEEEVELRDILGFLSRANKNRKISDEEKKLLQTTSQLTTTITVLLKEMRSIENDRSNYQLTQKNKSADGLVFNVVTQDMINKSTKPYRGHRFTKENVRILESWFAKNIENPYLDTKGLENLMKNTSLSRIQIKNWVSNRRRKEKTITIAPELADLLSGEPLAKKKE
# Experiment: PBM E-score (8-mer binding enrichment) (E-score (-0.5 to 0.5)); higher = stronger / more preferred TF binding
# Conditions: protein concentration: 200 nM; construct: GST-full length
# Procedure, shortened: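 The E-score, a modified Wilcoxon-Mann-Whitney statistic, was computed by the Universal PBM Analysis Suite for every ungapped eight-base word pooled with its reverse complement. Scans behind it were normalised with masliner after bound GST-tagged yeast transcription factors were detected with fluorescent anti-GST. The proteins, at about 100-200 nM, had been applied to universal all-10-mer Agilent arrays made double-stranded by primer extension.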
row,Sequence,PBM E-score
1,CAGCATCC,-0.176
2,ACACGTGG,0.293
3,TTGTAAAA,0.392
4,TCACATCA,0.00787
5,AGGAAAAA,0.00347
6,CATGTCAA,0.44
7,CCAGTAGC,-0.157
8,CAAATCTG,-0.0335
9,TCCAACAA,0.264
10,AAGTACAT,0.383
11,ATACTACA,0.32
12,CTGTTATC,-0.00298
13,ACCAAAGG,-0.219
14,CATAACAG,0.174
15,CATAACAC,0.397
16,ACACTTGA,-0.0396
17,GAGCTCCC,-0.322
18,CGTACACA,0.347
19,CTATAATA,-0.00916
20,CAAAGGAG,-0.0938
21,CCCCTTCA,-0.233
22,GGTTCTCA,-0.0328
23,GCTGGGAC,-0.263

row,Sequence,PBM E-score
1,ACAAGCCT,0.227
2,CTCCTATC,-0.139
3,GATGTACC,0.135
4,CGAGGCAA,0.126
5,GCGTGTAA,0.486
6,AGGTTAAT,0.182
7,GGATTAGA,-0.216
8,CCCAAGCG,-0.19
9,CCCGCCAC,-0.152
10,ATCCACAT,0.158
11,AACATAAG,0.391
12,GTTTCCCA,-0.0865
13,AAACACGG,0.371
14,ATGTACAC,0.43
15,ATTTGCTG,0.024
16,TGTAAACA,0.461
17,GGAATACC,-0.0768
18,ACACGTAC,0.347
19,GCTCAACC,-0.147
20,GAATACCC,-0.19
21,AGGAAAGC,-0.203
22,GTTTTATA,0.144
23,CGTACACG,0.354

row,Sequence,PBM E-score
1,AATACAAG,0.386
2,CTGTGTAA,0.483
3,AATTCTGC,-0.061
4,GACGCTCA,-0.111
5,CCACGCTC,-0.335
6,AGCGGTTC,-0.0786
7,CGTGTAAC,0.443
8,ACTCTCCC,-0.283
9,AACATAGA,0.284
10,ACACATAA,0.364
11,ACACGACC,0.396
12,CCTGTACG,0.0613
13,AGGGTGAC,-0.182
14,GGTGTATA,0.0823
15,TTTACAAA,0.412
16,AGTACTAA,0.173
17,AGTCTATC,-0.0461
18,ACTGTAAA,0.222
19,ATGGTTAA,0.139
20,ACATGATG,0.348
21,CGTGTTAC,0.41
22,CGATTACC,-0.0336
23,AATTAACC,0.104

row,Sequence,PBM E-score
1,ATACCTGG,-0.252
2,ATGGTCAC,-0.0853
3,GTTTTACA,0.408
4,AGTCGGGG,-0.191
5,ACATATTG,0.142
6,AGAGCGGG,-0.166
7,AATACACT,0.326
8,ATGTAAAA,0.474
9,TGTGTTAA,0.471
10,ATGTCAAC,0.374
11,GAAGCTCC,-0.218
12,AAATACTT,0.208
13,CCGTTGTC,0.0589
14,CGAATGCA,0.145
15,AAACATGC,0.37
16,CTTCAATA,0.173
17,AACTGCGT,0.257
18,CCCTTAAC,-0.0469
19,AATCTGTA,0.186
20,CAGGCCCA,-0.135
21,ACACACCA,0.369
22,CCCGACAG,-0.191
23,AGACATAA,0.143

row,Sequence,PBM E-score
1,AGGCCTTC,-0.156
2,TAACGGCA,-0.0141
3,CGGTCAGA,-0.199
4,GGATAGGA,-0.212
5,CCCTTATC,-0.0289
6,ATGGTAGC,-0.037
7,CTGGAACC,-0.109
8,CCACGGTA,-0.0423
9,TCCTGCAA,-0.15
10,CATGTAGC,0.344
11,AGGTGTAA,0.317
12,AATGCCCA,0.0243
13,ACACGTGT,0.432
14,AATTACCC,-0.0352
15,GTAAAAAC,0.385
16,ACGTAATC,0.392
17,ATTCCCAC,-0.125
18,CTTGTGTC,0.0968
19,ATGTCTTG,0.0125
20,AGGTTCTG,-0.0953
